The values below come from PubChem BioAssay AID1259415 (National Center for Advancing Translational Sciences (NCATS), 2018).

Where “and” joins values, the source holds several entries; their conditions need not be identical. Equal values may be shown once. In all, about 410,000 compounds went through this assay and about 18,000 (4.4%) were called active. Inconclusive results (about 7%) are left out. Rule as the data show it: active = activity change below about -60%; inconclusive = no clear call, values can overlap the other calls; inactive = above about -39%. The full list was thinned out, with actives kept by preference.
% is scaled to controls: 0 for no effect and ±100 for the full control effect.

This experiment is described as follows: qHTS Assay for inhibitors of the human cytomegalovirus (HCMV). The following applies: HFF cells, HCMV-luciferase reporter, 72 h; at 57.5 µM; stronger effect = lower value. The gist of the method: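 Two-dose cell screen: HFF monolayers treated with compounds and infected with luciferase-expressing HCMV at 1 PFU/cell, 72 h at 37C, then lysed for luciferase measurement.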
(In qHTS, concentration-response curves come from the screen itself.)
Turning to `CCN(CCCNC(=O)c1ccc2c(c1)NC(=O)CN2C)c1cccc(C)c1`, the activity change, negative = inhibition is -95.1% (active).
Turning to `COc1ccc(NC(=O)CN2CCCN(Cc3ccccc3)S2(=O)=O)cc1`, the activity change, negative = inhibition was 0% (inactive).
`COC(=O)[C@]1(S(=O)(=O)c2ccccc2)C[C@@H]2ON=C(c3ccc(OC)cc3)[C@@H]2C1`: the activity change, negative = inhibition is 13.3% (inactive).
The result for `COc1ccc(-c2cc(NC=O)c3ncc(-c4cccc(C(=O)N(C)C)c4)n3c2)c(OC)c1` reads 40.1% (inactive); that for `C#Cc1ccc(NC(=O)C2(C)CCN2C(=O)Cc2ccc(-c3ccccc3)cc2)cc1` (centres undefined), -83.5% (active).
Under `Cc1ccccc1NC(=O)c1c(NC(=O)c2ccccc2F)sc2c1CCC(C)C2` (centres undefined) stands -1.03% (inactive).
Consider `CC(=O)Nc1ccc(S(=O)(=O)N2CCC(C(=O)NC3CC3)CC2)cc1`, for which the activity change, negative = inhibition was 6.71% (inactive).
In the case of `Cc1cccc(NC(=O)c2nc(S(=O)(=O)Cc3ccccc3)ncc2Cl)c1`, the activity change, negative = inhibition was -100% (active).
Take `COc1cc(C(=O)NCC(c2ccc(Cl)cc2)N2CCOCC2)cc(OC)c1OC` (centres undefined): the activity change, negative = inhibition is 3.59% (inactive).
On to `CCOC(=O)c1c(C2CC2)csc1NC(=O)CSCc1c(C)noc1C`, for which the activity change, negative = inhibition was 42.9% (inactive).
Consider `COCCCn1c(C(=O)NC2CCCCC2)cc2c(=O)n3cccc(C)c3nc21`, for which the activity change, negative = inhibition was 1.95% (inactive).
In the case of `CCc1c(C)nc2c(-c3ccccc3)c(C)nn2c1Nc1ccc(NC(C)=O)cc1`, the activity change, negative = inhibition is -66.5% (active).
`CCC(=O)Nc1ccc(C(=O)CSc2nnc(CNc3ccc(Cl)cc3)o2)cc1OC`: the activity change, negative = inhibition is -87.9% (active).
As to `COc1ccc(NS(=O)(=O)c2ccc(NC(=O)c3ccc(N(C)S(C)(=O)=O)cc3)cc2)cc1`, the activity change, negative = inhibition was -94.5% (active).
As to `CCCCC[C@H](C)N1C[C@@H](COCc2ccccc2)Oc2cc(N3CCC[C@@H]3CO)ccc2S1(=O)=O`, the activity change, negative = inhibition is 15% (inactive).
Under `COc1cnc(-c2ccccn2)nc1Oc1ccc(C(C)(C)C)cc1` stands -82.7% (active); under `Cc1ccc(-c2nnc(CN3CCN(C)CC3)o2)cc1`, 145% (inactive).
Turning to `Cc1cccc(N2CCN(C(=O)COCc3cc(-c4ccc5c(c4)OCO5)on3)CC2)c1C`, the activity change, negative = inhibition was 10.8% (inactive) and 0.0657% (inactive).
As for `Cc1ccc2c(c1)c1c(c(=O)n(-c3ccccc3)c(=O)n1CC(=O)c1ccc(Cl)cc1)n2C`, the activity change, negative = inhibition is 7.77% (inactive).
With `Cn1c(=O)c(=O)n(C)c2cc(NC(=O)c3ccccc3Br)ccc21`, the activity change, negative = inhibition was -5.7% (inactive).
Take `CCN1CCc2nc3sc(C(=O)Nc4ccccc4OC(F)(F)F)c(N)c3cc2C1`: the activity change, negative = inhibition is -25.3% (inactive).
Consider `CCn1c2c(c(=O)n3ncc(C(=O)N4CCN(c5ccccc5)CC4)c13)CN(Cc1ccc(OC)cc1)CC2`, for which the activity change, negative = inhibition is 17.6% (inactive).
On to `CC(C)=N/N=C1/NC(=O)C(Cc2ccccc2)S1` (centres undefined), for which the activity change, negative = inhibition was 29.3% (inactive).
As to `CCCCNc1c(-c2cccc(Sc3ccc(OC)cc3)c2)nc2ccccn12`, the activity change, negative = inhibition was -28.4% (inactive).
On to `O=C(NC1CCCC1)C(c1ccco1)N(C(=O)c1csnn1)c1ccccc1` (centres undefined), for which the activity change, negative = inhibition was 13.9% (inactive).
As to `O=C(NCCCO)C(=O)Nc1c2c(nn1-c1ccc(F)cc1)CSC2`, the activity change, negative = inhibition was -5.08% (inactive).
For `CCNC(=O)CC1C(=O)N(c2ccc(F)cc2)C(=O)N1Cc1ccc(C)cc1` (centres undefined), the activity change, negative = inhibition is -4.44% (inactive).
With `Cc1ccc(CNS(=O)(=O)c2ccc(C(=O)N(C)C)s2)cc1`, the activity change, negative = inhibition is 1.6% (inactive).
In the case of `Cc1nc(N2CCCCC2)sc1C=O`, the activity change, negative = inhibition was -68.8% (active).
`O=C1N=C(N2CCOCC2)CS1`: the activity change, negative = inhibition was -12.8% (inactive).
For `CCOC(=O)c1cc(-c2ccccc2)n(CCC(=O)Nc2ccccc2CC)c1C`, the activity change, negative = inhibition is 30.9% (inactive).
Under `COc1ccc(Nc2cc(C(=O)NCCCN(C)c3ccccc3)c3ccccc3n2)c(OC)c1` stands -2.95% (inactive); under `O=[N+]([O-])/C=C/c1ccc2c(ccn2Cc2ccccc2)c1`, -98% (active).
The result for `COc1ccc(C2N=C(N)N=C(N)N2c2ccccc2)cc1OC` (centres undefined) reads 14% (inactive).
Regarding `CC(C)n1ncc2c(C(=O)Nc3ccc(CC#N)cc3)cc(C3CC3)nc21`, the activity change, negative = inhibition was 30.4% (inactive).
Consider `COc1cccc(C(=O)Nc2ccc(-c3cc(C(F)(F)F)nn3-c3ccccc3)cc2)c1`, for which the activity change, negative = inhibition is -87.7% (active).
On to `COc1ccc2c(c1)c(=O)c(S(=O)(=O)c1ccc(F)cc1)cn2CC(=O)Nc1ccc(C)cc1C`, for which the activity change, negative = inhibition was -7.71% (inactive).
For the compound `CCCNC(=O)c1onc(CSc2ccc(F)cc2)c1C(=O)NC(C)C`, the activity change, negative = inhibition is -14.5% (inactive).
Turning to `CCCCOc1ccc(C(=O)Nc2cccc(-c3nc4ccccc4o3)c2C)cc1`, the activity change, negative = inhibition was -17.8% (inactive).
Consider `Cc1nn(-c2ccccc2)c(C)c1NC(=O)COC(=O)Cc1ccccc1`, for which the activity change, negative = inhibition was -13% (inactive).
With `O=C(CSc1nnc(-c2ccccc2F)o1)Nc1cccc(C(F)(F)F)c1`, the activity change, negative = inhibition is 98.3% (inactive).
For `CCOC(=O)c1cccn1C1C(=O)N(Cc2ccc(OC)cc2)c2c(F)cccc21` (centres undefined), the activity change, negative = inhibition is -32% (inactive).
On to `CCC(=O)NC(NCC1CCCO1)C(Cl)(Cl)Cl` (centres undefined), for which the activity change, negative = inhibition is -10.5% (inactive).
Turning to `Cc1ccc(CN2C(=O)SC(Nc3ccccc3)C2=O)cc1` (centres undefined), the activity change, negative = inhibition is 4.93% (inactive).
As for `C#CCCCc1nc2ccccc2c(=O)n1N`, the activity change, negative = inhibition was 56.9% (inactive).
The result for `Cc1nc2sc3c(c2c(=O)n1NC(=O)CCl)CCCC3` reads -63.7% (active); that for `CCC(=O)N1CCc2cc(Br)cc(S(=O)(=O)Nc3ccc(C)cc3C)c21`, -2.54% (inactive).
Under `Cc1nc(N2CCOCC2)c2c(C(=O)NCc3cccc(Cl)c3)c(C)oc2n1` stands -10.3% (inactive).
`CC(=O)c1ccc(OCC(=O)N(C)C2CCS(=O)(=O)C2)cc1` (centres undefined): the activity change, negative = inhibition was -17% (inactive).
As to `Cc1c(CNC(C)c2ccccc2)c(C(=O)O)c(C)n1Cc1c(F)cccc1Cl` (centres undefined), the activity change, negative = inhibition was -11% (inactive).
Under `Cc1nc2c(-c3ccc(F)cc3)c(C)nn2c(C)c1CCC(=O)NCc1ccco1` stands -13.3% (inactive); under `CCC/C(=N\O)c1c[nH]c2ccccc12`, 26.6% (inactive).
On to `COc1cc(NC(=O)c2ccccc2NS(=O)(=O)c2ccc(Cl)s2)cc(OC)c1`, for which the activity change, negative = inhibition was -99.7% (active).
In the case of `CCOc1ccc(N2CC(c3nc4ccccc4n3CCOc3ccc(OC)cc3)CC2=O)cc1` (centres undefined), the activity change, negative = inhibition was 23.3% (inactive).
As for `O=c1ccc2c(-c3ccccc3S(=O)(=O)O)c3ccc(O)c(O)c3oc-2c1O`, the activity change, negative = inhibition is -91.7% (active).
`Cn1c(=O)c2c(SCC(=O)NCC3CCCO3)nc(-c3ccccc3F)nc2n(C)c1=O` (centres undefined): the activity change, negative = inhibition is -4.16% (inactive).
As for `O=C(NCc1ccccc1)c1cc(-c2cccc(Cl)c2)on1`, the activity change, negative = inhibition was 21.7% (inactive).
With `CNS(=O)(=O)c1cccc(C(=O)NC2CCCc3ccccc32)c1` (centres undefined), the activity change, negative = inhibition is -19.2% (inactive).
Regarding `O=C(CSc1nnc2c(n1)[nH]c1ccccc12)NC1CCCCC1`, the activity change, negative = inhibition was -65.5% (active).
As to `CCOc1ccc(CCNC(=O)CN(c2ccc(C)cc2)S(=O)(=O)N(C)C)cc1OCC`, the activity change, negative = inhibition is -14.8% (inactive).
Under `COc1ccc(Nc2cc(C)nc(-n3nc(C)cc3C)n2)cc1` stands -84.3% (active); under `COC(=O)c1c(NC(=O)C(C)Oc2ccc(Cl)c(C)c2)sc(C)c1C` (centres undefined), 24.4% (inactive).
As to `O=C(Cn1ncc2c3ccccc3n(Cc3ccccc3)c2c1=O)NCc1ccccn1`, the activity change, negative = inhibition is -12.1% (inactive) and -33.7% (inactive).
Take `Cn1nc(C(=O)OCC(=O)N(Cc2ccccc2)C(C)(C)C)c2ccccc2c1=O`: the activity change, negative = inhibition was 2.54% (inactive).
`NC1=NC(=O)C(Cc2cccc(Cl)c2Cl)S1` (centres undefined): the activity change, negative = inhibition is -8.43% (inactive).
On to `COc1ccc(C(F)(F)F)cc1NC(=O)c1sc2nc(-c3cccs3)ccc2c1N`, for which the activity change, negative = inhibition was 14.5% (inactive).
Consider `COc1ccc(NC(=O)N2CCCn3nc(C)cc32)cc1OC`, for which the activity change, negative = inhibition was 9.12% (inactive).
Regarding `Cc1ccc(C)c(N2CCN(S(=O)(=O)c3ccc4c(c3)C(C(C)C)C(=O)N4)CC2)c1` (centres undefined), the activity change, negative = inhibition was -24.7% (inactive).
The result for `O=C(CCc1nnc2ccc(NCCCN3CCCC3=O)nn12)NCc1ccccc1Cl` reads 0% (active).
Regarding `CCN(CC)S(=O)(=O)c1ccc2c(c1)nc(CN(C)C(=O)Nc1ccc(Cl)cc1)n2C`, the activity change, negative = inhibition is 9.69% (inactive).
The result for `O=C(Cc1ccccc1Cl)N1CCOCC1` reads -27.3% (inactive); that for `Cc1cccc2cc(CN(Cc3cccs3)C(=S)NCc3ccco3)c(=O)[nH]c12`, -16.3% (inactive).
The result for `Cn1c(CCN2CCN(c3ccccn3)CC2)nc2cc(NS(=O)(=O)c3ccc(F)cc3)ccc21` reads -85.1% (active).
For the compound `O=C(COC(=O)c1ccccc1C(=O)N1CCN(c2ccccc2)CC1)NCc1ccccc1`, the activity change, negative = inhibition is -62.6% (active).
Take `COc1cc(Cl)c(C)cc1NC(=O)CCc1nc2cccnc2n1Cc1cccs1`: the activity change, negative = inhibition is 11% (inactive).
Under `Cc1ccc2c(=O)c(C(=O)c3ccc(Cl)cc3)cn(CC(=O)NC3CCCCC3)c2n1` stands -0.369% (inactive).
With `CCc1ccc(S(=O)(=O)c2nnn3c2nc(N2CCN(CC)CC2)c2sccc23)cc1`, the activity change, negative = inhibition was 9.37% (inactive).
As to `COc1ccc(/C=C/C(=O)c2ccc(NS(=O)(=O)c3ccc(C)cc3)cc2)cc1O`, the activity change, negative = inhibition was -96.5% (active).
Consider `CCc1nc2cccnc2n1-c1ccc(CC(=O)Nc2c(C)cccc2C)cc1`, for which the activity change, negative = inhibition is 0% (inactive).
Regarding `CC(=O)N1CCc2cc(S(=O)(=O)NC(Cc3ccccc3)C(=O)NCc3ccc(C)cc3)ccc21` (centres undefined), the activity change, negative = inhibition was -12.2% (inactive).
For `Oc1ccc(-c2nc3ccc(Cl)cn3c2Nc2ccc3c(c2)OCO3)cc1`, the activity change, negative = inhibition was 12.9% (inactive).
For `Oc1c(CN2CCN(c3ccc(F)cc3)CC2)cc(Cl)c2cccnc12`, the activity change, negative = inhibition was -102% (active).
On to `COc1cc(OC)cc(-c2c(C#Cc3ccsc3)c3cc(-c4ccc(SC)cc4)ccc3n2C)c1`, for which the activity change, negative = inhibition was -6.32% (inactive).
Under `Cc1cc(S(=O)(=O)N2CCOCC2)ccc1OCC(=O)N1CCOCC1` stands -17.6% (inactive); under `COc1ccc(-c2c(C)c3ccc(O)c(CN4CCN(C)CC4)c3oc2=O)cc1OC`, 5.43% (inactive).
`Cc1ccccc1OCC(=O)Nc1ccc(N2CCN(C(=O)C(C)C)CC2)c(Cl)c1`: the activity change, negative = inhibition is 1.1% (inactive).
Consider `CCOc1ccc(-c2nonc2NC(=O)c2oc3ccc(C)cc3c2C)cc1OCC`, for which the activity change, negative = inhibition was 5.37% (inactive).
Under `COc1ccccc1NC1=NC(c2ccc(Cl)cc2)N=C(N)N1` (centres undefined) stands -75.4% (active); under `Cc1cc(C(=O)N2CCC(C(=O)O)CC2)c(C(F)(F)F)o1`, 0.635% (inactive).
